In PubChem BioAssay AID651699 (Sanford-Burnham Center for Chemical Genomics, 2012):
The campaign covered roughly 360,000 compounds. About 2,100 (0.58%) were called active. Many of the other results were omitted from the sample, so actives are more common in it than they were. Values without a mark were called inactive. Rule as the data show it: active = inhibition above about 36%; inactive = the rest.

Target: NEDD8-conjugating enzyme Ubc12 (Homo sapiens) + NEDD8-activating enzyme E1 regulatory subunit (Homo sapiens) (UniProt P61081+Q13564)
Assay: NEDD8 transfer onto cullin, blockade – biochemical, TR-FRET, uHTS, NAE and Ubc12, primary screen (AID 651699)
Conditions: TR-FRET cullin neddylation, at 25 µM, hits give high values

Chain of NEDD8-conjugating enzyme Ubc12 (Homo sapiens) + NEDD8-activating enzyme E1 regulatory subunit (Homo sapiens) (P61081 whole entry, looked up): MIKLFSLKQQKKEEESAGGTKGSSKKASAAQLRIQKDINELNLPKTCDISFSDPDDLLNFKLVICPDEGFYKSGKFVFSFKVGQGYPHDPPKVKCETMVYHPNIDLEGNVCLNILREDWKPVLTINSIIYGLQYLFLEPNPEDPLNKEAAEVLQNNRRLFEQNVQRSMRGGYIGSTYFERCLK
Chain of NEDD8-conjugating enzyme Ubc12 (Homo sapiens) + NEDD8-activating enzyme E1 regulatory subunit (Homo sapiens) (Q13564 whole entry, looked up): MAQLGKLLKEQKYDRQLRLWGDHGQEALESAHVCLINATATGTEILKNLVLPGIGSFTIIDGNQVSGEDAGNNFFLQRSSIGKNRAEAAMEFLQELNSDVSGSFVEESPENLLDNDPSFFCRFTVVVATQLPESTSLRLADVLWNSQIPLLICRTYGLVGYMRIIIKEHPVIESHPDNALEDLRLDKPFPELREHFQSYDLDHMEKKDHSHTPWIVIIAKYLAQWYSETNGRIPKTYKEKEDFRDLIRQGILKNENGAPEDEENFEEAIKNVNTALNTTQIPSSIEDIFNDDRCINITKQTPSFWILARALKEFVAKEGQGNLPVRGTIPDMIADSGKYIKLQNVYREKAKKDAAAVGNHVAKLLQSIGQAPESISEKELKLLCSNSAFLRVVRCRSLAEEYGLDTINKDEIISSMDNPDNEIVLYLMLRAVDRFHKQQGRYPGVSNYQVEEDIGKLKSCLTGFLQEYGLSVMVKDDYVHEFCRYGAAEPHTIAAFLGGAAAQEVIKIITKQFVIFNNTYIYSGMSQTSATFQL

| SMILES | inhibition |
| --- | --- |
| Cc1cccc2cc3c(N)c(C(=O)N4CCCc5ccccc54)sc3nc12 | -5.05% |
| CCN1CCCC1Cn1cnc2c([nH]c3cc(OC)ccc32)c1=O (stereo not given) | 1.83% |
| COc1ccc(Br)cc1/C=N/Nc1ccc(Cl)c(C(=O)O)c1 | 45.1% (active) |
| O=C(NCCc1ccc(F)cc1)c1n[nH]c2ccccc12 | 9.02% |
| CCOc1ccc(N(C(=O)c2snc(C(N)=O)c2N)C(C(=O)NCC2CCCO2)c2c[nH]c3ccccc23)cc1 (stereo not given) | 7.52% |
| C/C(=N\Nc1nc(N2CCOCC2)nc(N2CCOCC2)n1)c1ccc([N+](=O)[O-])cc1 | -9.47% |
| COc1ccc2[nH]c(=O)c(CNc3ccc(C)c(C)c3)cc2c1 | 23.5% |
| COc1ccccc1-c1cc(NC(C)=O)c2ncc(-c3ccc(F)cc3)n2c1 | 38.6% |
| CCOC(=O)C1(Cc2ccccc2C)CCCN(C(=O)CCc2c(C)noc2C)C1 (stereo not given) | 3.81% |
| COCCn1nnnc1C(c1cc2ccc(OC)cc2[nH]c1=O)N1CCc2ccccc2C1 (stereo not given) | -11.9% |
| CC(C)(C)OC(=O)C[C@@H]1C/C=C\C[C@@H](CC(=O)N[C@H](CO)Cc2ccccc2)C(=O)NCCOC1=O | -4.28% |
| COC(=O)c1noc(C)c1-c1ccnn1C(=O)c1ccc(Cl)cc1 | -11.9% |
| CC(CCO)Nc1nc2c([nH]1)c(=O)n(C)c(=O)n2C (stereo not given) | 10.7% |
| CC(C(=O)NC1CCCCC1)N1C(=O)c2cccc3cccc1c23 (stereo not given) | 39.6% (active) |
| CCOc1ccc(C2c3[nH]c4ccccc4c3CCN2Cc2cn(CC)nc2C)cc1 (stereo not given) | 22.4% |
| NNC(=O)c1oc2nc(-c3ccccc3)cc(-c3ccco3)c2c1N | 51.2% (active) |
| CC(Oc1ccc(F)cc1)C(=O)Nc1ccccc1C(=O)NC1CC1 (stereo not given) | 4.37% |
| CCOCCCNC(=O)C(NC(=O)CNC(=O)c1ccccc1)c1ccc(OC)cc1 (stereo not given) | 0.37% |
| CC(C)(C)c1cc2cccnc2n1Cc1ccccc1 | 24.2% |
| CN(C)CCN=c1cc(-c2ccccc2)oc2ccc(Cl)cc12 | -18.1% |
| CSc1nc2nc3c(c(=O)n2[nH]1)CCC3 | -7.01% |
| O=C(Nc1cc(F)ccc1F)c1ccc2c(=O)n3c(nc2c1)CCC3 | 8.53% |

| SMILES | inhibition |
| --- | --- |
| CC(C)Cn1cnc2c1c(=O)n(CC(=O)NN)c(=O)n2Cc1ccccc1 | 3.73% |
| COc1cccc(/C=N/Nc2cc(C)nc(-c3ccccc3O)n2)c1O | 40.2% (active) |
| CS(=O)(=O)c1ccc2nc(NC(=O)c3ccc(Cl)nc3)sc2c1 | 65.7% (active) |
| COC(=O)c1ccc2nc(-c3ccc(F)cc3)c(Cc3ccc(C)cc3)n2c1 | 36.3% |
| Cc1cccc(OCC(=O)NCCNC(=O)c2cccnc2)c1 | 2.8% |
| O=C(c1cc(-c2ccco2)nc2ccccc12)N(Cc1nnc(-c2ccc(Cl)cc2)o1)C1CC1 | 38.9% (active) |
| N#Cc1ccc(S(=O)(=O)NCC(=O)OCC(=O)NCCc2ccccc2)cc1 | -11.3% |
| CCOc1ccc(/C=N\NC(=O)c2c(C)nc3cc(C)ccn23)cc1 | 2.94% |
| CC(=O)Nc1cc(-c2ccc(N3CCN(C)CC3)cc2)cn2c(-c3cccc(C(=O)N(C)C)c3)cnc12 | 0.78% |
| CCN(C[C@H]1N[C@@](CC)(C(=O)OC)[C@H]2C(=O)N(Cc3ccccc3)C(=O)[C@@H]12)S(=O)(=O)c1ccc(C(F)(F)F)cc1 | 2.27% |
| Cc1ccc(NC(=O)CC2C(=O)N(Cc3ccccc3)C(=S)N2NC(=O)c2cccc(F)c2)c(C)c1 (stereo not given) | 2.05% |
| COCOCCn1cc(CN2CCS(=O)(=O)N(Cc3ccc(-c4ccc(OC)cc4)cc3)C(CC(C)C)C2=O)nn1 (stereo not given) | -8.33% |
| CC(=O)Cc1nsc(NC(=O)c2ccc(Cl)cc2Cl)n1 | 12.4% |
| O=C1Nc2ccc([N+](=O)[O-])cc2C1=Nc1cccc(CO)c1 | -19.4% |
| C[C@H](O)[C@@H]1C(=O)N2CCc3c([nH]c4ccccc34)[C@@H]2C[C@@H]1N(C)C(=O)Nc1ccc(F)cc1 | 50.2% (active) |
| Cc1ccc(-c2cc(C(=O)N/N=C/C=C/c3ccccc3)n[nH]2)o1 | -6.17% |
| O=Cc1c(Nc2ccccc2Cl)nc2ccccn2c1=O | -6.5% |
| Nc1nnnn1CC(=O)N/N=C/c1ccc(-c2cccc(Cl)c2)o1 | 49.1% (active) |
| O=C(CNC(=O)c1ccccc1Br)NNC(=O)c1cccs1 | 7.39% |
| CN(C)CC/C=C1\c2ccccc2CSc2ccccc21 | 6.08% |
| CC1=CC(C)(C)N(C(=O)CSc2nnc(-c3ccccc3)o2)c2ccc(C)cc21 | -0.38% |
| COc1ccc(-c2cc(C(=O)N(C)CC(=O)Nc3ccccc3Cl)c3ccccc3n2)cc1OC | 46.6% (active) |

| SMILES | inhibition |
| --- | --- |
| O=C(OCc1ccccc1)N1CCC2CC1c1cc(N3CCN(S(=O)(=O)c4cc(Cl)cc(Cl)c4)CC3)ccc12 (stereo not given) | 19.3% |
| COc1cccc(NC(=O)CN(C)C(=O)c2cc(Cl)nc3ccccc23)c1 | -0.49% |
| CCOC(=O)c1cn(CC)c2cc(F)c(F)cc2c1=O | 6.4% |
| CCOCCCNC(=O)C(NC(=O)c1ccccc1O)c1ccccc1 (stereo not given) | 46.5% (active) |
| COc1ccccc1N1CCN(C(=O)c2ccc(NC3=NC4CS(=O)(=O)CC4S3)cc2)CC1 (stereo not given) | 0.72% |
| COCCCNc1nc2ccccc2nc1NS(=O)(=O)c1ccc(F)cc1 | 37.4% (active) |
| CC[C@]12c3[nH]c4ccc(Cl)cc4c3CCN1C(=O)[C@@H](CC(=O)NCCCOC)C[C@@H]2C(=O)N1CCN(C(=O)c2ccco2)CC1 | 3.68% |
| CN(C)c1ccc2c(=O)[nH][nH]c(=O)c2c1 | 33.3% |
| COc1cc2c(cc1CNC[C@H]1O[C@@H](n3cnc(C(N)=O)n3)[C@H](O)[C@@H]1O)OCO2 | 0.3% |
| CCC(C)(C)n1nnnc1C(c1cccs1)N1CCN(c2nc3ccccc3s2)CC1 (stereo not given) | 5% |
| Cc1ccccc1NC(=O)COc1cccc2c1CCNC2=O | -9.32% |
| CCOc1ccc(C2c3[nH]c4ccccc4c3CCN2Cc2cccn2-c2ncccn2)cc1 (stereo not given) | 16.1% |
| NC(=O)C1(N2CCCCC2)CCN(C(=O)c2ccc(C#Cc3ccccc3)o2)CC1 | -13.2% |
| O=C(CN1CCN(C2CCS(=O)(=O)C2)CC1)N1N=C(c2ccc(Cl)cc2)CC1c1ccco1 (stereo not given) | 3.58% |
| CCN(CCNC(=O)C1=C(C)C(=O)OC12CCC(C)CC2)c1ccccc1 (stereo not given) | 0.38% |
| Cc1cccc(N2CCN(C(=O)CN(C)S(=O)(=O)c3ccc4c(c3)CCC(=O)N4)CC2)c1C | 4.09% |
| S=c1[nH]nc(/C=C/c2ccccc2)o1 | 40.5% (active) |
| COC(=O)Cn1c(=NC(=O)CSCC(=O)Nc2cc(C)on2)sc2ccccc21 | 6.58% |
| CSCCC(NS(=O)(=O)/C=C/c1ccccc1)C(=O)N1CCC(C)CC1 (stereo not given) | 5.25% |
| Cc1ccc2nsnc2c1NC(=O)c1ccccc1[N+](=O)[O-] | -26.4% |
| COc1cccc2cc(/C(C)=N/NC(=O)c3ccco3)oc12 | -10.7% |
